# Measured values reported in PubChem BioAssay AID2472 (National Center for Advancing Translational Sciences (NCATS), 2010).
# Where “and” joins values, the source holds several entries; their conditions need not be identical. Identical values can stand only once. The whole screen tested about 290,000 compounds, of which about 2,000 (0.69%) were called active. Cut-off read from the data, not from the text of the source: active = activity change below about -30%; inactive = the rest, inconclusive results apart. Many of the other results were omitted from the sample, so actives are more common in it than they were. More than one record can exist for a structure, and the calls need not agree.
# Assay: qHTS Assay for Inhibitors of Fructose-1,6-bisphosphate Aldolase from Giardia Lamblia: Coupling assay counterscreen
# Conditions: coupling enzyme system counterscreen, AmpLite Red fluorescence; at 58.2 µM (top of the series)
# How it was run: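 Compounds tested against the coupling enzymes alone at 57.5 uM final; readout was AmpLite Red fluorescence (525/598 nm) after 20 min at RT.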
# % is set by controls: 0 for no effect and ±100 for the full control effect.
row,SMILES,"activity change, negative = inhibition"
1,CCN(CC)CCn1c(N)c(S(=O)(=O)c2ccccc2)c2nc3ccccc3nc21,2.05% (inactive)
2,COc1cccc(CC2(CO)CCCN(CC3=Cc4cc(OC)ccc4OC3)C2)c1 (stereo unspecified),-1.06% (inactive)
3,COc1ccc(C2Nc3ccccc3C(=O)N2Cc2ccccc2)cc1Cn1nnc2ccccc21 (stereo unspecified),-34.4% (active)
4,COc1ccc(C(=O)CCc2ccccc2O)c(OC)c1,-0.998% (inactive)
5,O=C(Nc1nnc(S(=O)(=O)N2CCCCCC2)s1)c1cccc(Br)c1,-13.3% (inactive)
6,CCN(CC)c1ccc(C(=O)Nn2c(C)nc3ccccc3c2=O)cc1,2.59% (inactive)
7,Cc1ccc(OCCOCCOc2ccc(Br)cc2/C=N\NC(=O)c2ccncc2)cc1,-5.74% (inactive)
8,COc1ccc(NC(=O)CCn2ccnc2)c(OC)c1,5.46% (inactive)
9,CN1CCN(/N=C2/C(=O)Nc3ccc([N+](=O)[O-])cc32)CC1,-19.1% (inactive)
10,O=Cc1cn(-c2ccccc2)nc1-c1ccccn1,0.364% (inactive)
11,CCCN1CCN(CCCNC(=O)CN2C(=O)COc3ccccc32)CC1,-1.3% (inactive)
12,CC[N+](C)(CC)CCC[n+]1c(-c2ccccc2)c2cc(N)ccc2c2ccc(N)cc21,-38.7% (active)
13,CCOc1ccc(CCNC(=O)Nc2ccccc2)cc1OCC,1.61% (inactive)
14,CC(=O)OCC(NC(=O)C(Cc1ccccc1)NC(=O)OC(C)(C)C)C1OC(n2ccc(=O)[nH]c2=O)C(OC(C)=O)C1OC(C)=O (stereo unspecified),0.391% (inactive)
15,COc1ccc(C2/C=C\CN(Cc3ccco3)C(C)C(=O)N2Cc2ccc(F)cc2)cc1 (stereo unspecified),-1.36% (inactive)
16,C=CC(C1=CC(=O)C=CC1=O)c1ccc(O)cc1 (stereo unspecified),-27% (inactive)
17,CC(=O)Oc1cc2c(C(=O)NCCN3CCOCC3)c(C)oc2c2ccccc12,-40.7% (active)
18,CN1c2ccc([N+](=O)[O-])cc2C(C)(C)C12C=Cc1cc(C(=O)O)ccc1O2 (stereo unspecified),6.4% (inactive)
19,Cc1nn(-c2ccccc2)c(Cl)c1/C=C/C(=O)c1ccc(O)cc1,6.85% (inactive)
20,COCCn1nnnc1C(c1cc2ccc(OC)cc2[nH]c1=O)N1CCc2ccccc2C1 (stereo unspecified),-47.7% (active)
21,COc1ccc2cc(S(=O)(=O)Nc3ccccn3)ccc2c1,0.329% (inactive)
22,N#Cc1c(-c2ccccc2)cc(-c2ccccc2)nc1SCC(=O)O,5.25% (inactive)
23,Oc1ccc(N=Cc2sc3ccccc3c2Cl)cc1,-45.3% (active)

row,SMILES,"activity change, negative = inhibition"
1,CCN1C(=O)c2cccc3c(N)ccc1c23,-57.1% (active)
2,O=[N+]([O-])c1ccc(Sc2n[nH]c(-c3ccco3)n2)nc1,3.58% (inactive)
3,O=C(Nc1cccc2ncccc12)C(Cl)(Cl)Cl,0.503% (inactive)
4,COC(=O)c1ccc(CNC(=O)C2CCC(=O)N(Cc3ccccn3)C2)cc1 (stereo unspecified),0.556% (inactive)
5,COc1cccc(OCc2cc(C(=O)N3CCN(C(=O)c4ccco4)CC3)no2)c1,-0.102% (inactive)
6,Cc1cccc(NC(=S)NCc2ccc3[nH]c4c(c3c2)CCCC4)c1,-0.782% (inactive)
7,COc1ccc(C2=Nn3c(nnc3-c3ccccc3O)SC2)cc1,-2.11% (inactive)
8,COC(=O)N/N=C/c1cn(CCCOc2ccc(C)cc2)c2ccccc12,-8.57% (inactive)
9,Cc1cc2c(c(=O)n1Cc1ccccc1)C1O[C@](CCCCN3C(=O)c4ccccc4C3=O)(Cc3ccccc31)O2,-1.41% (inactive)
10,CCOC(=O)c1ccccc1C(=O)N1CCOCCOCCOCC1,-0.445% (inactive)
11,C=C1C([C@@]2(C)C(OC(C)=O)CC(=O)O[C@@](C)(COC(C)=O)C2CC(=O)OC)C(OC=O)C(OC(=O)C(O)C(C)CC)[C@]2(C)C(c3ccoc3)CC(=O)C12O (stereo partly specified),-3.85% (inactive)
12,CCSc1nsc(NC(=O)Nc2cccc(C(C)=O)c2)n1,-3.71% (inactive)
13,Cn1c(CCN2CCCC2)nc2cc(NS(=O)(=O)c3ccccc3)ccc21,-1.06% (inactive)
14,COC(=O)c1ccc(NC(=O)CSc2nnc(CNc3ccc(OC)cc3)n2C)cc1,-19.7% (inactive)
15,COc1ccc(CCNC(=O)CSCc2ccc(Br)cc2)cc1OC,-0.53% (inactive)
16,CCN(CC)c1ccc2oc(=O)c(C)nc2c1,-46.3% (active)
17,NNC(=O)c1oc2nc(-c3ccccc3)cc(-c3ccco3)c2c1N,-5.04% (inactive)
18,Cc1ccc(NC(=O)CN2C(=O)NC(C)(c3ccc(Cl)cc3)C2=O)c(Br)c1 (stereo unspecified),8.8e-05% (inactive)
19,CCCN1[C@H](C(=O)OC)C[C@@]2(O)[C@@H](O)[C@@H](O)[C@@H](O)C[C@@H]12,-12.1% (inactive)
20,O=c1[nH]c2ccccc2n2c(-c3ccccc3)nnc12,-62.8% (active)
21,COc1ccc(-c2ccc(C3C4C=CCCC4(C)C(=O)N3Cc3ccccc3)c(F)c2)cc1OC (stereo unspecified),2.19% (inactive)
22,CCOC(=O)C1=NO[C@@]2(C=C(Br)C(=O)[C@H]3O[C@H]32)C1,1.71% (inactive)
23,CC(C)Oc1c(Br)cc(Br)cc1/C=N/NC(N)=S,-0.43% (inactive)

row,SMILES,"activity change, negative = inhibition"
1,CCOc1ccc(N(C)Cc2cc(=O)oc3ccc(OC)cc23)cc1,-3.63% (inactive)
2,N#Cc1cccc(NC(=O)CN2CCCCCC2)c1,0.599% (inactive)
3,Cn1cccc1/C=N/NC(=O)CNc1cccc2ccccc12,-1.22% (inactive)
4,N#Cc1c(N2CCCCC2)nc(N)c2c(N)nc(SCC(=O)O)cc12,-31.7% (active)
5,CNC(=S)NNC(=O)c1oc2nc(-c3ccccc3)cc(-c3ccco3)c2c1N,-33.1% (active)
6,O=C1C2C3C=CC(C3)C2C(=O)N1c1ccc(-c2nc3ccccc3c(=O)o2)cc1 (stereo unspecified),-9.8% (inactive)
7,CS(=O)(=O)c1sc2nc(-c3ccccc3)cc(-c3ccccc3)c2c1N,1.12% (inactive)
8,CN(NS(=O)(=O)c1cccs1)c1ncc(C(F)(F)F)cc1Cl,1.61% (inactive)
9,Cc1cccc2c3c(ccc12)C1=C(C(=O)C3=O)C(C)CO1 (stereo unspecified),-60.2% (active)
10,COC(=O)CCCC1=CC2=CC(=O)C(C)(OC(=O)c3cccs3)C(=O)C2=CN1CC1CC1 (stereo unspecified),-36.8% (active) and -32.4% (active)
11,C#CCN1C(=O)C(O)(CC(=O)c2cc(OC)ccc2OC)c2ccccc21 (stereo unspecified),2.24% (inactive)
12,COc1ccccc1OCc1nnc(SCC(N)=O)n1-c1ccccc1,-0.0181% (inactive)
13,COC(=O)CCCC1=CC2=CC(=O)C(C)(OC(=O)c3cccs3)C(=O)C2=CN1c1ccc(CO)cc1 (stereo unspecified),1.62% (inactive)
14,CC(C)(C)NC(=O)COc1ccc(CNc2ccc3[nH]c(=O)[nH]c3c2)cc1,-49.7% (active)
15,COc1cccc([C@@H]2Oc3ccc(Br)cc3C(=O)[C@H]2OC(=O)NCc2ccc3c(c2)OCO3)c1,1.06% (inactive)
16,COc1ccc2cc1Oc1ccc(cc1)C[C@H]1c3cc(c(OC)cc3CCN1C)Oc1c(O)c(OC)cc3c1[C@H](C2)N(C)CC3,3.01% (inactive)
17,CC[C@@H](C)[C@H](NC(=O)CCc1c(C)c2cc3c4c(oc3c(C)c2oc1=O)CCCC4)C(=O)O,0.476% (inactive)
18,c1ccc2cc3c(NCCN4CCOCC4)ccnc3cc2c1,-52.2% (active)
19,CCOc1cc(-c2cc(-c3ccc(NC(C)=O)cc3)nc(N)c2C#N)ccc1O,-0.764% (inactive)
20,C[C@H]1Cc2c(-c3ccccc3)nc3c(c2CO1)CN(S(=O)(=O)c1ccc(Cl)c2nonc12)CC3,2.12% (inactive)
21,CCN1C(=O)c2cccc3c(S(=O)(=O)Nc4ccccc4O)ccc1c23,-10.8% (inactive)
22,Cc1cc(C(=O)N/N=C/c2ccccn2)c2ccccc2n1,0.262% (inactive)
23,Cc1ccc(/C=N/NC(=O)COc2ccccc2-c2ccccc2)cc1,0.851% (inactive)

row,SMILES,"activity change, negative = inhibition"
1,C[C@@H](O)[C@@H]1NC(=O)[C@H](CCCCN)NC(=O)[C@H](Cc2c[nH]c3ccccc23)NC(=O)[C@H](Cc2ccccc2)NC(=O)[C@H](Cc2ccccc2)NC(=O)[C@H](CC(N)=O)NC(=O)[C@H](CCCCN)NC(=O)[C@@H](NC(=O)[C@@H]2CCCN2)CSSC[C@@H](C(=O)N[C@@H](CCCCN)C(=O)O)NC(=O)[C@H](CO)NC(=O)[C@H](CO)NC(=O)[C@H](Cc2ccccc2)NC1=O,-0.403% (inactive)
2,Cc1cccc(/C=N/NC(=O)CNc2cccc3ccccc23)n1,-46.7% (active)
3,Oc1ccc2ccccc2c1N=Nc1nccs1,-6.8% (inactive)
4,Cc1ccc(C(=O)Nc2cccc3ncccc23)cc1[N+](=O)[O-],0.485% (inactive)
5,COc1ccc2oc(=O)c(C(=O)NCc3ccccn3)cc2c1,-2.85% (inactive)
6,CCN1C(=S)N[C@@H](c2cccc(C(F)(F)F)c2)C(C(=O)OC)=C1C,2.17% (inactive)
7,CC(C)(O/N=C(\C(=O)N[C@@H]1C(=O)N2C(C(=O)[O-])=C(C[n+]3ccccc3)CS[C@@H]12)c1csc(N)n1)C(=O)O,1.97% (inactive)
8,CC(C(=O)NCCc1ccc(S(N)(=O)=O)cc1)N1C(=O)CC(C)(C)Sc2ccccc21 (stereo unspecified),5.69% (inactive)
9,CCCCC1=CC2=CC(=O)C(C)(OC(=O)CC)C(=O)C2=CN1CCCOC(C)C (stereo unspecified),-25% (inactive) and -18.1% (inactive)
10,COC(=O)CCCC1=CC2=CC(=O)C(C)(OC(=O)c3cccs3)C(=O)C2=CN1c1cccc(C#N)c1 (stereo unspecified),-7% (inactive) and -4.26% (inactive)
11,CCOc1ccc(NC(=O)CCC(=O)N/N=C/c2ccc([N+](=O)[O-])s2)cc1,0.71% (inactive)
12,COc1ccc(NC(=O)C2CCC(CNC(=O)[C@@H]3Cc4ccccc4CN3)CC2)cc1 (stereo partly specified),0.0857% (inactive)
13,CCOC(=O)c1cc2n(c1N)-c1ccccc1C2=O,-30.6% (active)
14,COc1ccc(-c2ccc(OC)c(C3C4C=CCC(C)C4C(=O)N3Cc3ccccc3)c2)cc1C (stereo unspecified),-0.316% (inactive)
15,COC(=O)CCCC1=CC2=CC(=O)C(C)(OC(=O)c3cccs3)C(=O)C2=CN1CC(C)C (stereo unspecified),-16.4% (inactive) and -34.8% (active)
16,COC(=O)CC1c2ccccc2C(Cc2ccc(OC)cc2)=C(C)N1C(=O)OC (stereo unspecified),-0.16% (inactive)
17,CC1C(=O)C(C)C(c2ccc(O)cc2)NC1c1ccc(O)cc1 (stereo unspecified),-1.45% (inactive)
18,COc1ccc(N2C(=O)c3ccccc3NC2c2ccc(OC)c(CN3CCOCC3)c2)cc1 (stereo unspecified),-1.28% (inactive)
19,O=C(NCc1ccccc1Cl)c1ccc2c(=O)n(CC3CCCO3)c(=S)[nH]c2c1 (stereo unspecified),2.3% (inactive)
20,CC(=O)n1c(C=Nc2ccccc2)c(O)c2ccccc21,0.601% (inactive)
21,CNC(=O)C1(C)C=CC2(CCCCC2)N1C(C)=O (stereo unspecified),-1.27% (inactive)
22,CC(C)C1=CC2=CC[C@@H]3[C@](C)(CO)CCC[C@]3(C)C2CC1 (stereo partly specified),-1.26% (inactive)
